{
  "source": "PubChem BioAssay (Tox21)",
  "note": "Active and inactive are the calls of the source. Entries that show only a call come without a potency. Calls follow the shape of the dose curve; as a rule, active = well fitted activation curve with a large enough effect in the repeat runs; inconclusive = weak or mixed curves; inactive = flat fitted curve, though single readings scatter.",
  "data": [
    {"target": "KiSS-1 receptor (Homo sapiens) (UniProt Q969F8)", "sequence (Q969F8 whole entry, looked up)": "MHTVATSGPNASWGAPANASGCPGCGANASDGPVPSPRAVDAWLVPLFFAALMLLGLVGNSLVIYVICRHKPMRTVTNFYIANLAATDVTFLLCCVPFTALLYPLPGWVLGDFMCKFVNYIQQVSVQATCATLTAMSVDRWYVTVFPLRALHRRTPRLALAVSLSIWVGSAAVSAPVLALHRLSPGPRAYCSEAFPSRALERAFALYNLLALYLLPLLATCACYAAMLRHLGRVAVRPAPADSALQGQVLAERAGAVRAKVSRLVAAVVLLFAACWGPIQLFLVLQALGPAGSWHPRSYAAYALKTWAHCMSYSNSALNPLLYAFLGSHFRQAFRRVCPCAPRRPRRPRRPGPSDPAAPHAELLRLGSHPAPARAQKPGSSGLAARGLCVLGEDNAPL", "test": "Human kisspeptin (KISS1R) small molecule agonists, calcium flux assay in KISS1R-HEK293 cells (AID 1920064)", "details": "KISS1R-HEK293, calcium flux fluorescence, agonist; series mostly up to 76.8 µM", "description": "National Center for Advancing Translational Sciences [NCATS]\nDivision of Preclinical Innovation [DPI]\nU.S. Environmental Protection Agency [EPA]\nNational Institutes of Environmental Health Sciences [NIEHS]\nNational Toxicology Program [NTP]\nU.S. Food and Drug Administration [FDA]\nKisspeptin and its receptor KISS1R play key roles in mammalian reproduction due to their involvement in the onset of puberty and control of the hypothalamic-pituitary-gonadal axis such as regulates GnRH release from the hypothalamus. The kisspeptin/KISS1R system also plays a direct role in peripheral organs (including the ovary, testis, uterus, and placenta) and is implicated in reproductive diseases such as miscarriage and polycystic ovary syndrome (PCOS). Abnormal KISS1R activity is associated with abnormal puberty, infertility, endometriosis, and hormone-dependent tumors. The KISS1 receptor (KISS1R, also called GPR54), a G-protein-coupled receptor (GPCR), acts (through phospholipase C) to increase intracellular inositol trisphosphate and then release intracellular calcium stores. Cell-based KISS1R-HEK293 assay is using HEK293 cells that have been genetically engineered to express the human KISS1R, which activity can be measured by calcium signaling. A compound/drug can activate (agonist) KISS1R that can be monitored by levels of intracellular calcium.\nKISS1R-HEK293 cells developed by Codex Corp contain human KISS1R gene, which was stably integrated into HEK 293 cells. The compound activation can be detected by fluorescence intensity via calcium flux assay. This cell line has been used to screen the Tox21 10K compound library to identify agonists of KISS1R.\nKISS1R-Hek293 cells were dispensed at 1500 cells/4uL/well in 1536-well black wall/clear bottom plates using a multidrop dispenser. After the assay plates were incubated at a 37 C/5% CO2 incubator for 18 hours, 4 microL of Calcium Dye Solution was added to each well. The plates were incubated at 37 C for 1 hour. And then 23 nL of compounds dissolved in DMSO, positive controls, or DMSO only was transferred to the assay plate by a pin tool station. The fluorescence intensity in the plates was measured using FDSS 7000EX kinetic plate reader with a filter set of Ex/Em=480/540 for 3 min at 1 sec intervals. Each test compound was measured at 15 concentrations and in triplicates.", "values": [
      {"smiles": "CCCCCCCCCCCCCC[N+](C)(C)Cc1ccccc1", "Potency": "inactive"},
      {"smiles": "Nc1cccc(C(F)(F)F)c1", "Potency": "inactive"},
      {"smiles": "Nc1cc(Cl)c(N)c(Cl)c1", "Potency": "inactive"},
      {"smiles": "CCCCCCCCCCCCCCCCCC(=O)OCC(O)CO", "note": "(stereo not given)", "Potency": "inactive"},
      {"smiles": "O=C1c2c(O)cccc2Cc2cccc(O)c21", "Potency": "inactive"},
      {"smiles": "CNC[C@H](O)[C@@H](O)[C@H](O)[C@H](O)CO", "Potency": "inactive"},
      {"smiles": "CCOc1ccc(NC(C)=O)cc1", "Potency": "inactive"},
      {"smiles": "O=C(c1ccccc1)C(O)c1ccccc1", "note": "(stereo not given)", "Potency": "inactive"},
      {"smiles": "Nc1ccc(S(=O)(=O)c2ccc(N)cc2)cc1", "Potency": "inactive"},
      {"smiles": "O=c1c(O)c(-c2ccc(O)c(O)c2)oc2cc(O)cc(O)c12", "Potency": "inactive"},
      {"smiles": "OC(CCl)CCl", "Potency": "inactive"},
      {"smiles": "C=C(C)C1CC=C(C)CC1", "note": "(stereo not given)", "Potency": "inactive"},
      {"smiles": "CC1(C)O[C@@H]2C[C@H]3[C@@H]4C[C@H](F)C5=CC(=O)CC[C@]5(C)[C@H]4[C@@H](O)C[C@]3(C)[C@]2(C(=O)CO)O1", "Potency": "inactive"},
      {"smiles": "Cc1ccc([N+](=O)[O-])c(C)c1", "Potency": "inactive"},
      {"smiles": "O=C(c1ccccc1)c1ccc(O)c(O)c1O", "Potency": "inactive"},
      {"smiles": "CN(C)CCCN", "Potency": "inactive"},
      {"smiles": "COC(=O)[C@H]1[C@H]2C[C@@H]3c4[nH]c5cc(OC)ccc5c4CCN3C[C@H]2C[C@@H](OC(=O)c2cc(OC)c(OC)c(OC)c2)[C@@H]1OC", "Potency": "inactive"},
      {"smiles": "Cc1cccc(C)c1O", "Potency": "inactive"},
      {"smiles": "O=C(Nc1ccccc1SSc1ccccc1NC(=O)c1ccccc1)c1ccccc1", "Potency": "inactive"},
      {"smiles": "CC(=O)Nc1ccccc1", "Potency": "inactive"},
      {"smiles": "CC(C)Cc1ccccc1", "Potency": "inactive"},
      {"smiles": "N=C(N)c1ccc(OCCCCCOc2ccc(C(=N)N)cc2)cc1", "Potency": "inactive"},
      {"smiles": "c1cc(-c2ccncc2)ccn1", "Potency": "inactive"},
      {"smiles": "CC(=O)c1ccc(S(=O)(=O)NC(=O)NC2CCCCC2)cc1", "Potency": "inactive"},
      {"smiles": "CC1=CC[C@H]2C[C@@H]1C2(C)C", "Potency": "inactive"},
      {"smiles": "c1ccc2cc(Nc3ccc(Nc4ccc5ccccc5c4)cc3)ccc2c1", "Potency": "inactive"},
      {"smiles": "CCC(=O)O", "Potency": "inactive"},
      {"smiles": "O=Cc1ccc(CO)o1", "Potency": "inactive"},
      {"smiles": "c1ccc2c(c1)ccc1ccccc12", "Potency": "inactive"},
      {"smiles": "Cc1ccc(S(=O)(=O)O)cc1", "Potency": "inactive"},
      {"smiles": "C=C(C)OC(C)=O", "Potency": "inactive"},
      {"smiles": "O=C1NS(=O)(=O)c2ccccc21", "Potency": "inactive"},
      {"smiles": "COC1=CC(=O)C[C@@H](C)[C@]12Oc1c(Cl)c(OC)cc(OC)c1C2=O", "Potency": "inactive"},
      {"smiles": "Cc1cccc([N+](=O)[O-])c1C", "Potency": "inactive"},
      {"smiles": "CCCCCCCCCCCCCC(=O)O", "Potency": "inactive"},
      {"smiles": "CCc1cccc(O)c1", "Potency": "inactive"},
      {"smiles": "CCCCCC1=CCCC1=O", "Potency": "inactive"},
      {"smiles": "COC(=O)CCC(=O)OC", "Potency": "inactive"},
      {"smiles": "C[C@]12CC[C@@H]3c4ccc(O)cc4CC[C@H]3[C@@H]1CC[C@@H]2O", "Potency": "inactive"},
      {"smiles": "CC1(C)C(=O)N(Cl)C(=O)N1Cl", "Potency": "inactive"}
    ]}
  ]
}
